# Laboratory results: the supplement of paper PMC9794691
# Columns and labels:
# H1975 [1] = assay: area under confluence curve of osimertinib + compound combination regimen (DTP regrowth); compare to osimertinib-only DTP control AUC of the same experiment (AUC (confluence x time, arbitrary)); details: test compound dose 300 nM
# How it was run: (§1)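 The area under the IncuCyte confluence–time curve, calculated in Prism and taken as the median of triplicates where available, is the value reported. It was measured in EGFR-mutant NSCLC lines that received the EGFR inhibitor either alone, followed by a test compound, or together with a fixed-dose test compound until the persister stage (10–21 days) and then drug-free medium. Medium was refreshed every 3–4 days until the inhibitor-only wells were confluent again.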
# HCC2279 [2] = assay: as above; details: test compound dose 300 nM
# How it was run: as §1
# HCC2935 [3] = assay: as above; details: test compound dose 300 nM, DMSO control AUC in same experiment: 11459
# How it was run: as §1
# HCC4006 [4] = assay: as above
# How it was run: as §1
# HCC827 [5] = assay: as above; details: test compound dose 300 nM
# How it was run: as §1
# II-18 [6] = assay: as above
# How it was run: as §1
# H1975 [7] = assay: area under confluence curve of compound monotherapy; compare to DMSO control AUC of the same experiment (AUC (confluence x time, arbitrary))
# How it was run: (§2)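 Adenocarcinoma lines were grown in RPMI 1640 with 10% FBS at 37 °C and 5% CO2, seeded at 20,000–30,000 cells/well in 48-well plates, and treated the next day with test compound alone at one dose: 1 uM or the highest dose giving <50% parental inhibition. Every 3–4 days the wells were washed with PBS and the drug was refreshed, and medium was drug-free from the DTP stage (10–21 days). IncuCyte tracked confluence until wells given only an EGFR inhibitor regrew. Area under the confluence curve was calculated in Prism, taking the median of triplicates where run, and set beside the vehicle value from the same experiment.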
# HCC2279 [8] = assay: as above
# How it was run: as §2
# HCC2935 [9] = assay: as above; details: DMSO control AUC in same experiment: 11459
# How it was run: as §2
# HCC4006 [10] = assay: as above
# How it was run: as §2
# HCC827 [11] = assay: as above
# How it was run: as §2
# II-18 [12] = assay: as above
# How it was run: as §2
# [13] = dosing schedule: sequential, osimertinib-only DTP control AUC in same experiment: 9121
# [14] = dosing schedule: upfront, osimertinib-only DTP control AUC in same experiment: 12748
smiles,measurement,setting,value
NC1(C(=O)N[C@@H](CCO)c2ccc(Cl)cc2)CCN(c2nc[nH]c3nccc2-3)CC1 [Capivasertib] + C=CC(=O)Nc1cc(Nc2nccc(-c3cn(C)c4ccccc34)n2)c(OC)cc1N(C)CCN(C)C [osimertinib],area under confluence curve,"H1975 [1]; dosing schedule: sequential, osimertinib-only DTP control AUC in same experiment: 9919, DMSO control AUC in same experiment: 26010",1840
same,area under confluence curve,"H1975 [1]; dosing schedule: upfront, osimertinib-only DTP control AUC in same experiment: 15327, DMSO control AUC in same experiment: 26010",3990
same,area under confluence curve,"HCC2279 [2]; dosing schedule: sequential, osimertinib-only DTP control AUC in same experiment: 20224, DMSO control AUC in same experiment: 29252",13700
same,area under confluence curve,"HCC2279 [2]; dosing schedule: upfront, osimertinib-only DTP control AUC in same experiment: 43517, DMSO control AUC in same experiment: 29252",38900
same,area under confluence curve,HCC2935 [3]; [13],5940
same,area under confluence curve,HCC2935 [3]; [14],10300
same,area under confluence curve,"HCC4006 [4]; test compound dose 300 nM, dosing schedule: sequential, osimertinib-only DTP control AUC in same experiment: 22375, DMSO control AUC in same experiment: 16794",17000
same,area under confluence curve,"HCC4006 [4]; test compound dose 300 nM, dosing schedule: upfront, osimertinib-only DTP control AUC in same experiment: 24440, DMSO control AUC in same experiment: 16794",12500
same,area under confluence curve,"HCC827 [5]; dosing schedule: sequential, osimertinib-only DTP control AUC in same experiment: 8266, DMSO control AUC in same experiment: 27404",5490
same,area under confluence curve,"HCC827 [5]; dosing schedule: upfront, osimertinib-only DTP control AUC in same experiment: 13929, DMSO control AUC in same experiment: 27404",9340
same,area under confluence curve,"II-18 [6]; test compound dose 300 nM, dosing schedule: sequential, osimertinib-only DTP control AUC in same experiment: 3520, DMSO control AUC in same experiment: 13556",3590
same,area under confluence curve,"II-18 [6]; test compound dose 300 nM, dosing schedule: upfront, osimertinib-only DTP control AUC in same experiment: 6532, DMSO control AUC in same experiment: 13556",2040
COc1nnc2ccc(N3CCC(c4ccc(OCCN5CCN(C)C(=O)[C@H]5C)cc4)CC3)nn12 + C=CC(=O)Nc1cc(Nc2nccc(-c3cn(C)c4ccccc34)n2)c(OC)cc1N(C)CCN(C)C [osimertinib],area under confluence curve,"H1975 [1]; dosing schedule: sequential, osimertinib-only DTP control AUC in same experiment: 12533, DMSO control AUC in same experiment: 14522",3520
same,area under confluence curve,"H1975 [1]; dosing schedule: upfront, osimertinib-only DTP control AUC in same experiment: 18969, DMSO control AUC in same experiment: 14522",15900
same,area under confluence curve,"HCC2279 [2]; dosing schedule: sequential, osimertinib-only DTP control AUC in same experiment: 5698, DMSO control AUC in same experiment: 27284",2470
same,area under confluence curve,"HCC2279 [2]; dosing schedule: upfront, osimertinib-only DTP control AUC in same experiment: 30623, DMSO control AUC in same experiment: 27284",13900
same,area under confluence curve,HCC2935 [3]; [13],2580
same,area under confluence curve,HCC2935 [3]; [14],4310
same,area under confluence curve,"HCC4006 [4]; test compound dose 30 nM, dosing schedule: sequential, osimertinib-only DTP control AUC in same experiment: 14882, DMSO control AUC in same experiment: 10921",6680
same,area under confluence curve,"HCC4006 [4]; test compound dose 30 nM, dosing schedule: upfront, osimertinib-only DTP control AUC in same experiment: 18913, DMSO control AUC in same experiment: 10921",5730
same,area under confluence curve,"HCC827 [5]; dosing schedule: sequential, osimertinib-only DTP control AUC in same experiment: 18675, DMSO control AUC in same experiment: 48895",4180
same,area under confluence curve,"HCC827 [5]; dosing schedule: upfront, osimertinib-only DTP control AUC in same experiment: 25542, DMSO control AUC in same experiment: 48895",12300
same,area under confluence curve,"II-18 [6]; test compound dose 30 nM, dosing schedule: sequential, osimertinib-only DTP control AUC in same experiment: 16416, DMSO control AUC in same experiment: 18996",4370
same,area under confluence curve,"II-18 [6]; test compound dose 30 nM, dosing schedule: upfront, osimertinib-only DTP control AUC in same experiment: 18996, DMSO control AUC in same experiment: 18996",14400
NC1(C(=O)N[C@@H](CCO)c2ccc(Cl)cc2)CCN(c2nc[nH]c3nccc2-3)CC1 [Capivasertib],area under confluence curve,"H1975 [7]; 300 nM, DMSO control AUC in same experiment: 26010",22500
same,area under confluence curve,"HCC2279 [8]; 300 nM, DMSO control AUC in same experiment: 29252",28500
same,area under confluence curve,HCC2935 [9]; 300 nM,6510
same,area under confluence curve,"HCC4006 [10]; 300 nM, DMSO control AUC in same experiment: 16794",16700
same,area under confluence curve,"HCC827 [11]; 300 nM, DMSO control AUC in same experiment: 27404",28500
same,area under confluence curve,"II-18 [12]; 300 nM, DMSO control AUC in same experiment: 13556",11600
CCN1CCN(Cc2ccc(Nc3ncc(F)c(-c4cc(F)c5nc(C)n(C(C)C)c5c4)n3)nc2)CC1 [Abemaciclib],area under confluence curve,"H1975 [7]; 100 nM, DMSO control AUC in same experiment: 14522",13800
same,area under confluence curve,"HCC2279 [8]; 100 nM, DMSO control AUC in same experiment: 27284",22900
same,area under confluence curve,HCC2935 [9]; 100 nM,8290
same,area under confluence curve,"HCC4006 [10]; 100 nM, DMSO control AUC in same experiment: 10921",9680
same,area under confluence curve,"HCC827 [11]; 100 nM, DMSO control AUC in same experiment: 48895",48500
same,area under confluence curve,"II-18 [12]; 100 nM, DMSO control AUC in same experiment: 13556",14000
COc1nnc2ccc(N3CCC(c4ccc(OCCN5CCN(C)C(=O)[C@H]5C)cc4)CC3)nn12,area under confluence curve,"H1975 [7]; 300 nM, DMSO control AUC in same experiment: 14522",6020
same,area under confluence curve,"HCC2279 [8]; 300 nM, DMSO control AUC in same experiment: 27284",21500
same,area under confluence curve,HCC2935 [9]; 300 nM,13000
same,area under confluence curve,"HCC4006 [10]; 30 nM, DMSO control AUC in same experiment: 10921",6660
same,area under confluence curve,"HCC827 [11]; 300 nM, DMSO control AUC in same experiment: 48895",42000
same,area under confluence curve,"II-18 [12]; 30 nM, DMSO control AUC in same experiment: 18996",14400
